Bioassay records (PubChem)
YB-1 expr inh = inhibitors of YB-1 gene expression, primary screen, cell-based, fluorescence | U2OS, qRT-PCR YB-1 vs CDIP delta delta Cp, 16 h; hits give high values; zero = DMSO, each unit about twofold | delta delta Cp (YB-1 minus CDIP) (test concentration not listed) | 30,000 compounds, 0.37% hits;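 active = delta delta Cp rounded down to an integer at or above 3, about 3 SD of DMSO wells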;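 also: higher means less YB-1 transcript or more CDIP transcript relative to DMSO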
ROS inducer = ROS inducers in U2OS cancer cells, primary screen, cell-based, H2DCF-DA fluorescence; ROS induction (% of piperlongumine), % at 10 µM; U2OS ROS induction; 46,000 compounds, 2% hits; in the data active = ROS induction above about 79%, passing the limit was not always enough; inconclusive = no clear call, values can overlap the other calls;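 also: 0% = DMSO vehicle median and 100% = reference compound median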
Numbers without * were called inactive; ? = inconclusive; . = not tested or not shown. Sampled rows, rich in hits. Any-hit rate of the full collection: about 2.1%.

SMILES | YB-1 expr inh | ROS inducer
COC(=O)COc1cccc(NC(=O)c2ccc(-c3ccccc3)cc2)c1 | . | 84*
COc1ccc2c(c1)c(C(=O)O)c(C)n2CCc1ccc(OC)c(OC)c1 | -0.32 | 24
O=C1O[C@@H](c2ccccc2)[C@@H](c2ccccc2)N2[C@@H](c3ccc(OCCO)cc3)[C@]3(C(=O)Nc4ccc(C#CC5(O)CCCCCC5)cc43)[C@@H](C(=O)N3CCCCCCC3)[C@H]12 | -0.34 | 135*
C[C@@H]1CN([C@H](C)CO)C(=O)CCCn2cc(nn2)CO[C@@H]1CN(C)S(=O)(=O)c1ccccc1 | 0.039 | 104*
COc1ccc(CN(C)C[C@H]2Oc3ccc(NC(=O)c4ccncc4)cc3C(=O)N([C@H](C)CO)C[C@@H]2C)cc1 | 0.084 | -9
C[C@H](CO)N1C[C@H](C)[C@H](CN(C)S(=O)(=O)c2cccc(F)c2)Oc2ncc(-c3cccc(C(F)(F)F)c3)cc2C1=O | 0.074 | 31
CC(=O)Nc1ccc(S(=O)(=O)NC(C)C)cc1 | . | -7
C[C@H]1CN([C@@H](C)CO)C(=O)CCCn2nncc2CO[C@H]1CN(C)Cc1ccc2c(c1)OCCO2 | 0.096 | 7
COC(=O)CCc1[nH]c2ccccc2c1Sc1ccccc1 | -0.57 | -3
C=CCNC(=O)[C@@H]1[C@H]2C(=O)O[C@H](c3ccccc3)[C@H](c3ccccc3)N2[C@H](c2ccc(OCCO)cc2)[C@@]12C(=O)N(C(=O)OCCOC)c1ccc(C#Cc3ccc(OC)cc3)cc12 | 0.59 | 9
C[C@@H]1CN([C@@H](C)CO)C(=O)c2cccc(NS(=O)(=O)c3ccc(F)cc3)c2O[C@H]1CN(C)Cc1ccc(C(=O)Nc2ccccc2N)cc1 | 0.27 | 11
C[C@@H]1CCCCO[C@@H](CN(C)Cc2ccc(Cl)c(Cl)c2)[C@@H](C)CN([C@H](C)CO)C(=O)c2cc(NC(=O)Cc3ccccc3)ccc2O1 | 0.36 | 131*
Cc1ccc(Cl)cc1N(CC(=O)Nc1c(F)cccc1F)S(C)(=O)=O | . | 156*
Cc1cc2c(cc1S(=O)(=O)N1CCc3ccccc31)OCC(=O)N2 | . | 18
C[C@H]1CN([C@@H](C)CO)C(=O)c2cc(NC(=O)Cc3cn(C)c4ccccc34)ccc2O[C@@H]1CN(C)Cc1ccc(Oc2ccccc2)cc1 | -0.14 | 134*
Cc1noc(C)c1S(=O)(=O)Nc1ccc2c(c1)C(=O)N([C@H](C)CO)C[C@@H](C)[C@@H](CN(C)Cc1ccc(Cl)c(Cl)c1)O2 | -0.044 | 101*
COc1ccccc1NC(=O)C1=C(C)Nc2ncnn2C1c1ccccc1C(=O)O (centres undefined) | . | -6
C[C@H]1CN([C@@H](C)CO)C(=O)CCCn2cc(nn2)CO[C@H]1CN(C)S(=O)(=O)c1ccccc1 | -0.064 | -22
COc1ccc(NC(=O)Nc2ccc3c(c2)CC(=O)N([C@H](C)CO)C[C@H](C)[C@H](CN(C)C)O3)cc1 | -0.16 | -9
O=C(C(Cc1ccccc1Cl)C(=O)N1CCc2ccccc21)N1CCc2ccccc21 | -0.13 | 141*
COCCOC(=O)N1C(=O)[C@@]2(c3cc(C#CCC(C(=O)OC)C(=O)OC)ccc31)[C@H](c1ccc(OCCO)cc1)N1[C@H](c3ccccc3)[C@H](c3ccccc3)OC(=O)[C@H]1[C@@H]2C(=O)N1CCN(c2ncccn2)CC1 | 0.11 | 112*
C[C@H]1CN([C@@H](C)CO)C(=O)Cc2cc(NS(=O)(=O)c3cn(C)cn3)ccc2O[C@H]1CN(C)CC1CC1 | 0.11 | 13
CCOC(=O)c1ccc(Nc2c(C(=O)OCC)cnc3ccccc23)cc1 | . | 99*
C[C@@H]1CN([C@H](C)CO)C(=O)Cc2cc(N(C)C)ccc2O[C@@H]1CN(C)C(=O)NC1CCCCC1 | 0.2 | 108*
C[C@H]1CN([C@@H](C)CO)C(=O)c2cccc(NC(=O)Nc3ccccc3)c2O[C@@H]1CN(C)Cc1ccc(C(=O)Nc2ccccc2N)cc1 | -0.89 | 144*
SMILES | YB-1 expr inh | ROS inducer
Cc1ccc(SCc2cc(=O)[nH]c(Nc3nc(C)c4ccccc4n3)n2)cc1 | . | -14
C[C@H](CO)N1C[C@H](C)[C@H](CN(C)Cc2ccc(Cl)c(Cl)c2)Oc2c(NC(=O)CCCCCC(=O)Nc3ccccc3N)cccc2C1=O | -0.069 | 121*
C[C@H]1CN([C@@H](C)CO)C(=O)c2cc(NS(=O)(=O)c3ccccc3)ccc2O[C@H]1CN(C)Cc1ccc(C(F)(F)F)cc1 | -0.061 | 5
COc1ccc(NC(=O)N(C)C[C@@H]2Oc3ncc(-c4cccc(C(F)(F)F)c4)cc3C(=O)N([C@H](C)CO)C[C@@H]2C)cc1 | -0.015 | 32
C[C@@H]1CN([C@@H](C)CO)C(=O)c2cccc(NC(=O)Nc3ccc(F)cc3)c2O[C@H]1CN(C)Cc1ccc2c(c1)OCO2 | 0.24 | 115*
CC(C)NC(=O)N(C)C[C@H]1Oc2ccc(N(C)C)cc2CC(=O)N([C@@H](C)CO)C[C@@H]1C | 0.1 | -5
Cc1noc(C)c1S(=O)(=O)Nc1ccc2c(c1)C(=O)N([C@H](C)CO)C[C@@H](C)[C@@H](CN(C)C)O2 | 0.33 | -10
Cc1cc(C)c2c(n1)nn1c(C)c(CCC(=O)NC(C)C)c(C)nc21 | . | -2
CC(Oc1ccccc1)C(=O)NCCc1ccc(S(N)(=O)=O)cc1 (centres undefined) | . | -7
C[C@@H]1CN([C@H](C)CO)C(=O)c2cccc(NC(=O)c3nc4ccccc4s3)c2O[C@H]1CN(C)Cc1ccc(C(=O)Nc2ccccc2N)cc1 | -0.27 | 150*
C[C@H]1CN([C@@H](C)CO)C(=O)c2cccc(NC(=O)C3CCOCC3)c2O[C@H]1CN(C)Cc1ccc2c(c1)OCO2 | -0.17 | 29
c1ccc(CCn2c3ccccc3c3nnc(SCc4ccc5nonc5c4)nc32)cc1 | . | 16
COc1ccc(S(=O)(=O)N(C)C[C@@H]2OCCCC[C@@H](C)Oc3ccc(NC(=O)Nc4ccc(C(F)(F)F)cc4)cc3C(=O)N([C@H](C)CO)C[C@@H]2C)cc1 | -0.012 | 32
Cc1nc(C(F)(F)F)ccc1C(=O)NN1CCOCC1 | . | -12
CCCOC(=O)COc1ccc2c(=O)c(-c3ccccc3OC)coc2c1 | . | 236*
COc1ccc(CN(C)C[C@H]2OCCCC[C@@H](C)Oc3ccc(NS(=O)(=O)c4ccc(C)cc4)cc3C(=O)N([C@H](C)CO)C[C@@H]2C)cc1 | -0.65 | 29
Cc1ccsc1/C=N/NC(=O)c1ccccn1 | 0.2 | 2
C[C@@H]1CN([C@H](C)CO)C(=O)Cc2cc(N(C)C)ccc2O[C@@H]1CN(C)Cc1ccc(Oc2ccccc2)cc1 | -0.17 | 14
C[C@@H]1CN([C@H](C)CO)C(=O)c2cccc(NC(=O)Nc3ccccc3)c2O[C@@H]1CN(C)Cc1ccc(Oc2ccccc2)cc1 | -0.29 | 13
C=CCN1C(=O)C2(C(C#N)=C(N)Oc3c2c(=O)oc2ccccc32)c2ccccc21 (centres undefined) | -0.13 | 13
C[C@@H]1CN([C@@H](C)CO)C(=O)c2cc(NC(=O)Nc3cccc4ccccc34)ccc2O[C@@H]1CN(C)C(=O)Nc1ccc(C(F)(F)F)cc1 | -0.22 | 42
COCCOC(=O)N1C(=O)[C@@]2(c3ccccc31)[C@H](c1ccccc1OCCO)N1[C@H](c3ccccc3)[C@H](c3ccccc3)OC(=O)[C@H]1[C@@H]2C(=O)NC[C@H](O)c1ccccc1 | -0.49 | 348*
C[C@H](CO)N1C[C@H](C)[C@H](CN(C)C(=O)Nc2ccccc2)Oc2ncc(-c3cc4ccccc4o3)cc2C1=O | -0.13 | 153*
COc1ccc(CN(C)C[C@@H]2Oc3c(NC(=O)Nc4ccc(OC)cc4)cccc3C(=O)N([C@H](C)CO)C[C@H]2C)cc1 | 0.062 | 12
O=C(CCCCCCC(=O)Nc1ccccc1O)N/N=C/c1c(F)c(F)c(F)c(F)c1F | -0.27 | ?
SMILES | YB-1 expr inh | ROS inducer
Cc1noc(C)c1NC(=O)N(C)C[C@H]1Oc2ccc(NC(=O)NC3CCCCC3)cc2CC(=O)N([C@@H](C)CO)C[C@@H]1C | 0.19 | 104*
C[C@@H]1CN([C@H](C)CO)C(=O)c2cccc(NC(=O)NC3CCCCC3)c2O[C@@H]1CN(C)Cc1ccc(-c2ccccc2)cc1 | -0.21 | 101*
COc1ccc(S(=O)(=O)N(C)C[C@H]2Oc3ccc(NC(=O)CCCN(C)C)cc3C(=O)N([C@H](C)CO)C[C@@H]2C)cc1 | 0.033 | 4
O=C(O)c1cccc(S(=O)(=O)NCC2CCCO2)c1 (centres undefined) | . | 11
COc1ccc(-c2oc3cc(OC)c(OC)c(O)c3c(=O)c2OC)cc1OC | -0.31 | 82*
Cc1ccc(S(=O)(=O)N(C)C[C@H]2Oc3ccc(NS(=O)(=O)c4ccc(Cl)cc4)cc3CC(=O)N([C@@H](C)CO)C[C@H]2C)cc1 | -0.12 | 212*
C=CCNC(=O)[C@H]1[C@@H]2C(=O)O[C@@H](c3ccccc3)[C@@H](c3ccccc3)N2[C@@H](c2ccccc2OCCO)[C@]12C(=O)N(C(=O)OCCOC)c1ccc(C#CC3(O)CCCCCC3)cc12 | 0.25 | 95*
CC1CC(C)N(C(=O)c2cc(-c3ccc(F)cc3)no2)C(C)C1 (centres undefined) | . | -7
Cc1noc(C)c1S(=O)(=O)Nc1ccc2c(c1)CC(=O)N([C@H](C)CO)C[C@@H](C)[C@@H](CN(C)S(=O)(=O)c1ccc(F)cc1)O2 | -0.11 | 5
CSc1nc(C)nc(Sc2ccccc2)c1C#N | . | 41
